Laboratory results taken from PubChem BioAssay AID2014 (Sanford-Burnham Center for Chemical Genomics, 2009).
About 3,000 (1%) of roughly 290,000 compounds were called active. How the calls were made is not given here. The entries come from a sample that favours actives as a whole.

Target: Polyadenylate-binding protein 1 (Homo sapiens) (UniProt P11940)
Assay: PABP poly(A) RNA binding inhibitors, primary screen, biochemical, fluorescence polarization, uHTS (AID 2014);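 further: calls also rest on retests at 20 µM and on dose response follow-up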
Settings: stronger effect = higher value

Chain of Polyadenylate-binding protein 1 (Homo sapiens) (P11940 whole entry, looked up): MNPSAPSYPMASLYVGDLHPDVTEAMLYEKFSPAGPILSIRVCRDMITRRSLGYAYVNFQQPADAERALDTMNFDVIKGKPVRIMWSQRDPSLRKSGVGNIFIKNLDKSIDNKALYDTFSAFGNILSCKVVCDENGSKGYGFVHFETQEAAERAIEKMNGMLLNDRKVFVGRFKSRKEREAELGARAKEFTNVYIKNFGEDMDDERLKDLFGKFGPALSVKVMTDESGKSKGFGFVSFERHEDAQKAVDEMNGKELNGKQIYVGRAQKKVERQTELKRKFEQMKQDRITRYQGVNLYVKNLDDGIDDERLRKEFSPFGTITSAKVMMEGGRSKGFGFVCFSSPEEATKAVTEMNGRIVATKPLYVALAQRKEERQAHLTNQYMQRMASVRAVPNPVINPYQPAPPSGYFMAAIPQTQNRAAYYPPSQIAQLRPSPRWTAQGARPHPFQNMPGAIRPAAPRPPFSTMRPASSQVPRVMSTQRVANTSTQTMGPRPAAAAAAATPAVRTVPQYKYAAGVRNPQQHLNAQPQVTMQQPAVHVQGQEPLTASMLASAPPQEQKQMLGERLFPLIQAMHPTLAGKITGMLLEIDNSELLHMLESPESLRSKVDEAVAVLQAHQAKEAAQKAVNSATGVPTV

CC(=O)Nc1ccc(/C=N/Nc2ccc(C(=O)c3c(C)cc4ccccn34)cc2[N+](=O)[O-])cc1
inhibition (at 35 µM): 9% (inactive)

Cc1ccc(CN2CCCOCCS2(=O)=O)cc1
inhibition (at 35 µM): 5.7% (inactive)

O=C(CSc1ncccn1)N1CCCC1
inhibition (at 35 µM): 9.6% (inactive)

COc1ccc(Cc2nnc(NC(=O)c3ccc(OC)cc3OC)s2)cc1
inhibition (at 35 µM): -6% (inactive)

O=C(NCCCNCc1ccccc1)c1ccc(/C=N/O)nc1
inhibition (at 35 µM): -3.1% (inactive)

CCc1ccc(CNC(=O)C2CCN(c3nnc(C)c4c(C)n(-c5ccc(C)cc5)nc34)CC2)cc1
inhibition (at 35 µM): -22.4% (inactive)

Cc1cc(=O)oc(C)c1C(=O)NCCN(C)Cc1ccccc1
inhibition (at 35 µM): -13.8% (inactive)

Cc1cc([N+](=O)[O-])ccc1NC(=O)C1CCCO1 (stereo not given)
inhibition (at 35 µM): -5.5% (inactive)

O=C(CN1C2=NCCN2c2ccccc21)c1cccs1
inhibition (at 35 µM): 88.7% (active) | inhibition (confirmation repeats, at 20 µM): 105%

Cc1cccc(NC(=O)CCn2c(=O)oc3ccccc32)c1
inhibition (at 35 µM): 1% (inactive)

Cn1c(=O)n(C)c2cc(C(=O)Nc3ccc4c(c3)OCO4)ccc21
inhibition (at 35 µM): 9.8% (inactive)

CC(Cc1ccccc1)C(=O)N(C)Cc1ccccc1 (stereo not given)
inhibition (at 35 µM): 2% (inactive)

CNS(=O)(=O)c1cccc(C(=O)NCC2CCCCC2)c1
inhibition (at 35 µM): 1% (inactive)

NS(=O)(=O)c1cccc(NC(=O)CC23CC4CC(CC(Br)(C4)C2)C3)c1
inhibition (at 35 µM): -11.5% (inactive)

Cc1nc2ccccc2c(=O)n1Cc1ccc([N+](=O)[O-])cc1
inhibition (at 35 µM): -8.9% (inactive)

CN(C)c1ccc(S(=O)(=O)NCC(=O)NCC2CCCCC2)cc1[N+](=O)[O-]
inhibition (at 35 µM): 13.4% (inactive)

COc1cc([C@H](Cc2ccccc2)NC(C)=O)oc(=O)c1
inhibition (at 35 µM): 76.2% (active)

CC(=O)NC(Cc1ccc(F)c(F)c1)C(=O)NC1CCN(C(=O)c2ccc(C)cc2)CC1 (stereo not given)
inhibition (at 35 µM): 1.9% (inactive)

CCc1nnc(NC(=O)CCC(=O)N2CCN(c3cc(C)ccc3C)CC2)s1
inhibition (at 35 µM): 11.5% (inactive)

COc1ccc(C(=O)C2CCCN(C(=O)c3cc(C)on3)C2)cc1F (stereo not given)
inhibition (at 35 µM): -11.7% (inactive)

COc1cccc(N(C(=O)CNC(=O)c2ccco2)C(C(=O)NC2CCCCC2)c2cccnc2)c1 (stereo not given)
inhibition (at 35 µM): 10.1% (inactive)

COCCCNc1nc2c(-c3cccc(C)c3)nnn2c2ccc(Cl)cc12
inhibition (at 35 µM): 3.2% (inactive)

CC1(C)CC(=O)C=C(Nc2ccccc2)C1
inhibition (at 35 µM): 2.3% (inactive)

CC(C)(C)C1CCC(C(=O)NCC(c2cccs2)N2CCOCC2)CC1 (stereo not given)
inhibition (at 35 µM): 15.6% (inactive)

O=C(NC(=S)Nc1ncccn1)c1ccccc1Br
inhibition (at 35 µM): 2.7% (inactive)

O=C(NCc1ccccn1)c1cc(Br)ccc1Cl
inhibition (at 35 µM): 0.7% (inactive)

c1ccc(CSc2nnc(-c3ccco3)c(-c3ccco3)n2)cc1
inhibition (at 35 µM): 74.8% (active)

CCC(=O)Nc1ccc(S(=O)(=O)Nc2c(NC)c3ccccc3oc2=O)cc1
inhibition (at 35 µM): 0.6% (inactive)

COC(=O)c1cccc(N(C(=O)CNC(=O)c2cccs2)C(C(=O)NCC2CCCO2)c2ccc(OC)c(OC)c2)c1 (stereo not given)
inhibition (at 35 µM): 1% (inactive)

CC(C)(C)OC(=O)NC(Cc1ccccc1)C(=O)NC(CSC1CCCCO1)C(=O)NN (stereo not given)
inhibition (at 35 µM): 1.1% (inactive)

Cc1ccc(/C=C/C(=O)Nc2ccc([N+](=O)[O-])c(NC(=O)/C=C/c3ccc(C)o3)c2)o1
inhibition (at 35 µM): 0% (active) | inhibition (confirmation repeats, at 20 µM): 119%

O=C(CCS(=O)(=O)Cc1ccccc1)Nc1ccc2c(c1)OCCO2
inhibition (at 35 µM): 72% (active) | inhibition (confirmation repeats, at 20 µM): 88.6%

COc1cc(OC)cc(C(=O)NCCSCc2ccc(Cl)cc2)c1
inhibition (at 35 µM): -3.9% (inactive)

COC(=O)c1sccc1NC(=O)COc1ccc(Cl)cc1
inhibition (at 35 µM): 81% (active) | inhibition (confirmation repeats, at 20 µM): 58.4%

Fc1cc(F)c2nc(Nc3nc4c(F)cccc4s3)sc2c1
inhibition (at 35 µM): 0.5% (inactive)

CCOc1ccc(N(CC)S(=O)(=O)c2cccc3nsnc23)cc1
inhibition (at 35 µM): 51% (inactive) | inhibition (confirmation repeats, at 20 µM): 37.2%

CCOC(=O)N1CCN(Cc2nc3cc(NC(=O)CC)ccc3n2CC)CC1
inhibition (at 35 µM): 1.3% (inactive)

Cc1ccc(S(=O)(=O)N(CC(O)CN2CCCCC2)c2cccc([N+](=O)[O-])c2)cc1 (stereo not given)
inhibition (at 35 µM): -2.5% (inactive)

COc1ccc(Cc2nnc(NC(=O)Cc3cccs3)s2)cc1
inhibition (at 35 µM): 72.4% (active)

C[N+](C)(C)CCNC(=O)c1cc[n+](Cc2ccccc2)c(/C=N/O)c1
inhibition (at 35 µM): 54.2% (active) | inhibition (confirmation repeats, at 20 µM): 73.1%

COc1ccc(NC(=O)c2cc([N+](=O)[O-])ccc2NC(=O)CNC2CCCCC2C)c(OC)c1 (stereo not given)
inhibition (at 35 µM): 9.1% (inactive)

CCCCOC(=O)Cn1c(=O)n(CC(=O)OCCCC)c2cc(C)ccc21
inhibition (at 35 µM): -8.1% (inactive)

CC(C)Cc1nnc(NC(=O)CCc2ccccc2)s1
inhibition (at 35 µM): -7.4% (inactive)

COc1ccc(S(=O)(=O)Nc2ccc(F)cc2)c(C)c1C
inhibition (at 35 µM): -4.6% (inactive)

O=C1NN(c2ccccc2)C(=O)/C1=C/c1ccc(-c2cccc(C(=O)O)c2)o1
inhibition (at 35 µM): 36.5% (inactive)

Cc1ccc2sc(N(CCN(C)C)C(=O)/C=C/c3cccs3)nc2c1C
inhibition (at 35 µM): -1.9% (inactive)

Cc1ccc(OCC(=O)c2cc(C)n(Cc3ccco3)c2C)c([N+](=O)[O-])n1
inhibition (at 35 µM): 40.8% (inactive) | inhibition (confirmation repeats, at 20 µM): 34.4%

O=C(CNC(=O)c1ccccc1F)c1ccc(Br)cc1
inhibition (at 35 µM): 0.1% (inactive)

Cc1ccc(-c2csc(N(Cc3ccco3)C(=O)c3cccs3)n2)cc1
inhibition (at 35 µM): -9.4% (inactive)

COCCN1C(=O)N(c2ccc(Cl)cc2)C(=O)C1CC(=O)Nc1cc(OC)cc(OC)c1 (stereo not given)
inhibition (at 35 µM): -6.1% (inactive)

Cc1cc(C)c(C#N)c(SCc2[nH]nc3c2C(c2ccccc2)C(C#N)=C(N)O3)n1 (stereo not given)
inhibition (at 35 µM): -7.3% (inactive)

O=C(Cc1ccccc1)n1nc(-c2ccccc2)nc1NCc1ccco1
inhibition (at 35 µM): -0.2% (inactive)

Fc1ccccc1CNC(=S)Nc1ccc(Cl)cc1
inhibition (at 35 µM): 59.1% (active) | inhibition (confirmation repeats, at 20 µM): 83%

CC1=C(C(=O)OCC2CCCCC2)C(c2ccc(F)cc2)NC(=O)N1 (stereo not given)
inhibition (at 35 µM): 0.3% (inactive)

CC1CCN(S(=O)(=O)c2ccc3[nH]c(=O)ccc3c2)CC1
inhibition (at 35 µM): -3.1% (inactive)

CC1(C)CC(=O)C(C2c3ccccc3S(=O)(=O)c3ccccc32)C(=O)C1
inhibition (at 35 µM): 62.9% (active)

Cc1ccccc1NC(=O)CN1C(=O)N/C(=C\c2cccn2-c2cccc(C(=O)O)c2)C1=O
inhibition (at 35 µM): 82.4% (inactive) | inhibition (confirmation repeats, at 20 µM): 24.9%

C=CCn1c(=S)[nH]c2scc(-c3ccco3)c2c1=O
inhibition (at 35 µM): 69.3% (active)

Cc1nn(Cc2ccccc2)c2c1C(c1ccccc1)C(C#N)=C(N)O2 (stereo not given)
inhibition (at 35 µM): 5.6% (inactive)

CC(=O)Nc1ccc(NC(=O)CN2C(=O)COc3ccc(S(=O)(=O)N4CCCCC4)cc32)cc1
inhibition (at 35 µM): 0% (inactive)

Cn1c(=O)n(Cc2ccco2)c(=N)c2c3c(sc21)CCCC3
inhibition (at 35 µM): 8.4% (inactive)

Cc1c(-c2ccccc2)nc(N)c(C#N)c1-c1cccs1
inhibition (at 35 µM): -3.2% (inactive)

CC1CSc2nnc(CCc3ccccc3)n21 (stereo not given)
inhibition (at 35 µM): -2.9% (inactive)

O=C(N/N=C/c1cccc([N+](=O)[O-])c1)c1ccncc1
inhibition (at 35 µM): -0.6% (inactive)

Cc1cc(C)c(C(N)=O)c(Cl)n1
inhibition (at 35 µM): 74.6% (active) | inhibition (confirmation repeats, at 20 µM): 79.1%

COc1ccc(-n2c(=O)[nH]c3cc(C(=O)NCCc4ccc(OC)c(OC)c4)ccc3c2=O)c(OC)c1
inhibition (at 35 µM): 11% (inactive)

CCOc1cc(C2/C(=C(/O)c3ccc(S(=O)(=O)N4CCCCC4)cc3)C(=O)C(=O)N2CCOC)ccc1O (stereo not given)
inhibition (at 35 µM): 1.6% (inactive)

Cc1ccc(C(=O)NCC(=O)NCc2cc(=O)n(C)c(=O)n2C)cc1
inhibition (at 35 µM): 1.4% (inactive)

CC(C)=CCN1CCN(CCCc2ccccc2)CC1CCO (stereo not given)
inhibition (at 35 µM): -4.3% (inactive)

Cc1cc(=O)n2[nH]c(-c3sccc3-n3c(C)ccc3C)cc2n1
inhibition (at 35 µM): 31.1% (active) | inhibition (confirmation repeats, at 20 µM): 94.5%

C=CCNc1nnc(C)c2ccccc12
inhibition (at 35 µM): -0.7% (inactive)

CCCCC1=CC2=CC(=O)C(C)(OC(=O)CC)C(=O)C2=CN1CCCOC(C)C (stereo not given)
inhibition (at 35 µM): 34.8% (active) | inhibition (confirmation repeats, at 20 µM): 51.1%

CCOc1cc(CN2CCCC(CO)(Cc3ccc(F)cc3F)C2)ccc1OC (stereo not given)
inhibition (at 35 µM): 4.9% (inactive)

Clc1ccc(CN2CCCCCC2)cc1Cl
inhibition (at 35 µM): 17.8% (inactive)

CN1C(=O)/C(=C/c2ccco2)SC1=Nc1cccc(C(=O)O)c1
inhibition (at 35 µM): -1.6% (active) | inhibition (confirmation repeats, at 20 µM): 78.4%

O=C(NCCCc1ccccc1)C1CCC(=O)N(CCc2ccc(Cl)cc2)C1 (stereo not given)
inhibition (at 35 µM): 2.3% (inactive)

O=C(COc1ccc(/C=N/NC(=O)c2ccc(O)cc2)cc1)Nc1ccc([N+](=O)[O-])cc1
inhibition (at 35 µM): 94.5% (active) | inhibition (confirmation repeats, at 20 µM): 77.2%

Cc1cc(F)ccc1S(=O)(=O)N1CCCOC1CNC(=O)C(=O)NCCC1=CCCCC1 (stereo not given)
inhibition (at 35 µM): 0.9% (inactive)

Fc1cccc(Cl)c1CSc1ccc(-c2ccco2)nn1
inhibition (at 35 µM): -6.6% (inactive)

COc1ccc(Cl)cc1NC(=O)c1cccc(N2C(=O)C3CC=CCC3C2=O)c1 (stereo not given)
inhibition (at 35 µM): -3.5% (inactive)

O=C(COc1ccc([N+](=O)[O-])cc1)Nc1ccc(N2CCCC2)cc1
inhibition (at 35 µM): 7% (inactive)

Cc1cccc(OCC(=O)NC2CC(C)(C)NC(C)(C)C2)c1
inhibition (at 35 µM): 6.7% (inactive)

CCCC1=Nc2cc(C(=O)NCCN3CCCC3)ccc2Sc2ccccc21
inhibition (at 35 µM): -16.5% (inactive)

CCc1ccc(OCC2c3cc(OC)c(OC)cc3CCN2C(C)=O)cc1 (stereo not given)
inhibition (at 35 µM): 6.8% (inactive)

O=C(NCCN1CCOCC1)c1ccc(/C=C2\Sc3ccccc3N(Cc3ccc(F)cc3)C2=O)cc1
inhibition (at 35 µM): -1.5% (inactive)

CCOC(=O)C1(CCOc2ccccc2)CCN(Cc2cc(OC)cc(OC)c2)CC1
inhibition (at 35 µM): 10.8% (inactive)

O=C(NCc1ccccn1)c1ccc2nc(-c3ccco3)c(-c3ccco3)nc2c1
inhibition (at 35 µM): 77.7% (active)

CCn1c(=S)sc2c(=O)n(CC(=O)Nc3ccc(OC)cc3)c(C)nc21
inhibition (at 35 µM): -6.5% (inactive)

COc1ccccc1N1CCN(S(=O)(=O)c2ccc(Cl)cc2)CC1
inhibition (at 35 µM): -9.7% (inactive)

COc1ccc(Nc2ccc([N+](=O)[O-])cn2)cn1
inhibition (at 35 µM): 39.7% (active) | inhibition (confirmation repeats, at 20 µM): 54%

O=C1c2ccccc2S(=O)(=O)N1Cc1c(F)cccc1Cl
inhibition (at 35 µM): 5.7% (inactive)

O=C(Nc1ncc2c(n1)CC(c1ccco1)CC2=O)c1ccc(Cl)cc1 (stereo not given)
inhibition (at 35 µM): 65.9% (active)

CC[C@H]1CN2CCc3cc(OC)c(OC)cc3[C@@H]2C[C@@H]1C[C@H]1NCCc2cc(OC)c(OC)cc21
inhibition (at 35 µM): 1.5% (inactive)

CCCn1c(C)cc(/C=C(\C#N)C(=O)OCC(=O)Nc2cc(OC)c(OC)c(OC)c2)c1C
inhibition (at 35 µM): -0.7% (inactive)

C=CCn1c(SCc2csc(C)n2)nc2scc(-c3ccc(C)o3)c2c1=O
inhibition (at 35 µM): 6.5% (inactive)
